# Test results published in PubChem BioAssay (NCATS).
# Records with an inconclusive call do not appear. A call without a number means that no potency is given here. Activity calls are given as the source filed them. The call rests on the fitted dose curve; tested in HEK293 reporter line.
# Experiment: qHTS for Inhibitors of the Functional Ribonucleoprotein Complex (vRNP) of Lassa (LASV) Arenavirus: LASV Primary Screen - GLuc reporter signal (AID 1347082); further: nearly all actives have a fitted effect of over 60% in size
# Settings: LASV minigenome vRNP, Gaussia luciferase reporter; series mostly up to 57.5 µM
# Potency means the concentration at half of the fitted maximal effect.
row,Compound,Potency
1,Cc1cccc(C#Cc2ccccc2)n1,inactive
2,Cc1ccc(C(N)=O)cc1Nc1nccc(-c2cn(C(C)C)c3cnccc23)n1,24.3 µM (active)
3,CCCOC(=O)c1ccc(O)cc1,inactive
4,O=C1CCCC2=C1C(c1[nH]ncc1Cl)N=C(Nc1nc3ccccc3o1)N2 (configuration not stated),inactive
5,O=C(O)[C@H](Cc1c[nH]c2ccccc12)N1C(=O)c2ccccc2C1=O,inactive
6,CC1(C)Cc2c(-c3ccccc3)c(-c3ccc(Cl)cc3)c(CC(=O)O)n2C1,inactive
7,CCC[C@H](NC(=O)C(C#N)=Cc1cccc(Br)n1)c1ccccc1,inactive
8,COc1cc(OC2CCN(C)CC2)ccc1Nc1ncc2c(n1)n(C1CCCC1)c(=O)n2C,inactive
9,C[C@@H]1CN(c2c(F)c(N)c3c(=O)c(C(=O)O)cn(C4CC4)c3c2F)C[C@H](C)N1,inactive
10,C1=CCOCc2cc(ccc2OCCN2CCCC2)Nc2nccc(n2)-c2cccc(c2)OCC1,12.2 µM (active)
11,C=CC(=O)Nc1cc2c(Nc3ccc(F)c(Cl)c3)ncnc2cc1C#CC(C)(C)N1CCN(C)CC1,inactive
12,NC(=O)c1ccc(N(C(N)=O)c2c(F)cccc2F)nc1-c1ccc(F)cc1F,inactive
13,Nc1nc2ccc([N+](=O)[O-])cc2s1,inactive
14,CCC(C(=O)O)c1ccc(N2Cc3ccccc3C2=O)cc1 (configuration not stated),inactive
15,COc1ccc2cc(CCC(C)=O)ccc2c1,inactive
16,COc1ccc2c(c1)CC[C@@H](CN(C)CC(=O)O)[C@H]2c1ccccc1,inactive
17,COc1ncnc(NS(=O)(=O)c2ccc(N)cc2)c1OC,inactive
18,CNC(=O)c1cc(Oc2ccc(NC(=O)Nc3cc(C(C)(C)C)nn3-c3ccc4ncccc4c3)c(F)c2)ccn1,7.69 µM (active)
19,C/C(=C1\CCOC(=O)S1)N(C=O)Cc1cnc(C)nc1N,inactive
20,CCOC(CN1C(=O)[C@](CC(=O)Nc2ccc(C)cc2)(NC(=O)Nc2ccc(C)cc2)c2ccccc21)OCC,inactive
21,O=C(C=Cc1ccc(/C=C/C(=O)Nc2ccc(C3=NCCN3)cc2)cc1)Nc1ccc(C2=NCCN2)cc1,inactive
22,CCN(CC)CCOc1ccc(Nc2ncc3cc(-c4c(Cl)cccc4Cl)c(=O)n(C)c3n2)cc1,1.93 µM (active)
23,COc1cc2c(cc1OC)CC(=O)N(CCCN(C)C[C@H]1Cc3cc(OC)c(OC)cc31)CC2,inactive

# Experiment: qHTS for Inhibitors of the Functional Ribonucleoprotein Complex (vRNP) of Lassa (LASV) Arenavirus: Viability assay - alamar blue signal for LASV Primary Screen (AID 1347083); further: nearly all actives have a fitted effect of over 80% in size
# Settings: cell viability, alamar blue fluorescence (LASV minigenome counter-screen); series mostly up to 57.5 µM
row,Compound,Potency
1,CC(NCc1ccc2c(c1)nc(NC(=O)c1ccc(-c3cn[nH]c3)s1)n2CC(C)(C)O)C(C)(C)C (configuration not stated),0.485 µM (active)
2,O=C(Nc1cccc(Cl)c1)Nc1ncc(CCNc2ncnc3ccsc23)s1,inactive
3,CCc1cc(Nc2nccc(-c3c(-c4ccc(OC)c(C(=O)Nc5c(F)cccc5F)c4)nc4ccccn34)n2)c(OC)cc1N1CCC(N2CCN(S(C)(=O)=O)CC2)CC1,inactive
4,C[C@@H](N)C1CCC(C(=O)Nc2ccncc2)CC1 (some centres not stated),21.7 µM (active)
5,CN(C)C1CCN(C(=O)c2ccc(NC(=O)Nc3nc(N4CCOCC4)nc(N4CCOCC4)n3)cc2)CC1,0.0685 µM (active)
6,CC(=O)N[C@@H](CCC(N)=O)C(=O)O,inactive
7,NCCS,inactive
8,CC(=O)OCCN1C(=O)c2c(C)nc3ccc(S(=O)(=O)N4CCOCC4)cc3c2C1=O,inactive
9,O=C(Nc1cc(Cl)cc2c1[nH]c1cnccc12)c1cccnc1,21.7 µM (active)
10,COc1ccc(-c2ccc3c(N4CCOCC4)nc(N4C[C@@H](C)O[C@@H](C)C4)nc3n2)cc1CO,0.243 µM (active)
11,Nc1ccccc1NC(=O)c1ccc(CNc2nccc(-c3cccnc3)n2)cc1,6.85 µM (active)
12,C=CC(=O)Nc1cccc(Oc2nc(Nc3ccc(N4CCN(C)CC4)cc3OC)ncc2Cl)c1,0.0385 µM (active)
13,CC(C)(C)c1cnc(CSc2cnc(NC(=O)C3CCNCC3)s2)o1,0.968 µM (active)
14,O=C(NC1CCNCC1)c1[nH]ncc1NC(=O)c1c(Cl)cccc1Cl,0.769 µM (active)
15,CCn1cc(C(=O)O)c(=O)c2cc3c(cc21)OCO3,inactive
16,C[C@@]12O[C@@H](C[C@]1(O)CO)n1c3ccccc3c3c4c(c5c6ccccc6n2c5c31)CNC4=O,0.432 µM (active)
17,Cc1cccc(C#Cc2ccccc2)n1,inactive
18,Cc1ccc(C(N)=O)cc1Nc1nccc(-c2cn(C(C)C)c3cnccc23)n1,15.3 µM (active)
19,CCCOC(=O)c1ccc(O)cc1,inactive
20,O=C1CCCC2=C1C(c1[nH]ncc1Cl)N=C(Nc1nc3ccccc3o1)N2 (configuration not stated),inactive

row,Compound,Potency
1,O=C(O)[C@H](Cc1c[nH]c2ccccc12)N1C(=O)c2ccccc2C1=O,inactive
2,CC1(C)Cc2c(-c3ccccc3)c(-c3ccc(Cl)cc3)c(CC(=O)O)n2C1,inactive
3,CCC[C@H](NC(=O)C(C#N)=Cc1cccc(Br)n1)c1ccccc1,34.3 µM (active)
4,COc1cc(OC2CCN(C)CC2)ccc1Nc1ncc2c(n1)n(C1CCCC1)c(=O)n2C,24.3 µM (active)
5,C[C@@H]1CN(c2c(F)c(N)c3c(=O)c(C(=O)O)cn(C4CC4)c3c2F)C[C@H](C)N1,inactive
6,C1=CCOCc2cc(ccc2OCCN2CCCC2)Nc2nccc(n2)-c2cccc(c2)OCC1,7.69 µM (active)
7,C=CC(=O)Nc1cc2c(Nc3ccc(F)c(Cl)c3)ncnc2cc1C#CC(C)(C)N1CCN(C)CC1,inactive
8,NC(=O)c1ccc(N(C(N)=O)c2c(F)cccc2F)nc1-c1ccc(F)cc1F,34.3 µM (active)
9,Nc1nc2ccc([N+](=O)[O-])cc2s1,inactive
10,CCC(C(=O)O)c1ccc(N2Cc3ccccc3C2=O)cc1 (configuration not stated),inactive
11,COc1ccc2cc(CCC(C)=O)ccc2c1,inactive
12,COc1ccc2c(c1)CC[C@@H](CN(C)CC(=O)O)[C@H]2c1ccccc1,10.9 µM (active)
13,COc1ncnc(NS(=O)(=O)c2ccc(N)cc2)c1OC,inactive
14,CNC(=O)c1cc(Oc2ccc(NC(=O)Nc3cc(C(C)(C)C)nn3-c3ccc4ncccc4c3)c(F)c2)ccn1,19.3 µM (active)
15,C/C(=C1\CCOC(=O)S1)N(C=O)Cc1cnc(C)nc1N,inactive
16,CCOC(CN1C(=O)[C@](CC(=O)Nc2ccc(C)cc2)(NC(=O)Nc2ccc(C)cc2)c2ccccc21)OCC,inactive
17,O=C(C=Cc1ccc(/C=C/C(=O)Nc2ccc(C3=NCCN3)cc2)cc1)Nc1ccc(C2=NCCN2)cc1,inactive
18,CCN(CC)CCOc1ccc(Nc2ncc3cc(-c4c(Cl)cccc4Cl)c(=O)n(C)c3n2)cc1,0.0306 µM (active)
19,COc1cc2c(cc1OC)CC(=O)N(CCCN(C)C[C@H]1Cc3cc(OC)c(OC)cc31)CC2,inactive
